Test results: PubChem BioAssay AID2409 (Southern Research Specialized Biocontainment Screening …, 2010)
Potency and affinity values are given separately. Values without a mark were called inactive. How the calls were made is not given here.

test: Venezuelan equine encephalitis virus CPE inhibition in Vero cells, confirmatory stage (AID 2409); settings: VEEV-infected Vero cells; series mostly up to 66.6 µM; CPE inhibition: at the top concentration

Row | Structure (SMILES) | CPE inhibition
1 | O=C(CSc1nc2ccccc2c(=O)n1-c1ccc(F)cc1F)Nc1ccc2c(c1)CCC2 | 2.77% [at 134 µM]
2 | O=C(CSc1nc2ccccc2c(=O)n1-c1ccc(F)c(Cl)c1)Nc1ccc2c(c1)CCC2 | -0.76%
3 | O=C(CSc1nc2cccc(I)c2c(=O)n1-c1ccccc1)Nc1ccc2c(c1)CCC2 | -11.4% [at 134 µM]
4 | O=c1c2cc(Cl)cc(Cl)c2nc2n1CCC2 | -11.7%
5 | O=C(CSc1nc2ccccc2c(=O)n1-c1ccc(F)cc1)Nc1cccc2ccccc12 | -2.62%
6 | CCCN(C(=O)c1ccccc1Cl)c1nc(-c2ccc(OC)cc2)cs1 | 1.7%
7 | Cc1ccc2nc3n(c(=O)c2c1)CCC3 | 3.91%
8 | OC1c2cc(I)ccc2N=C2CCCN21 (centres undefined) | -61.1% [at 134 µM]
9 | Cc1cccc2nc3n(c(=O)c12)CCC3 | -1.93%
10 | COc1ccc(-c2csc(N(C)C(=O)c3ccccc3Cl)n2)cc1 | -57.3%
11 | O=C(CSc1nc2ccccc2c(=O)n1-c1ccc(F)cc1)Nc1ccc2c(c1)OCCO2 | -20.3%
12 | O=[N+]([O-])c1ccc2c(c1)C(O)N1CCCC1=N2 (centres undefined) | -4.15%
13 | Cc1cccc2c(=O)n3c(nc12)CCC3 | -4.01%
14 | OC1c2cc(Br)ccc2N=C2CCCCN21 (centres undefined) | -26.5% [at 134 µM]
15 | Nc1ccc2nc3n(c(=O)c2c1)CCC3 | -26.1%
16 | O=C(CSc1nc2ccccc2c(=O)n1-c1ccc(F)cc1)Nc1ccc2c(c1)CCC2 | -15.7% [at 134 µM]
17 | O=C(CSc1nc2ccccc2c(=O)n1-c1ccc(Cl)c(Cl)c1)Nc1ccc2c(c1)CCC2 | -27.2%
18 | O=c1c2cc([N+](=O)[O-])ccc2nc2n1CCC2 | -0.71%
19 | O=C(CSc1nc2ccccc2c(=O)n1-c1ccccc1F)Nc1ccc2c(c1)CCC2 | -5.29%
